Our source for the growth inhibition values is PubChem BioAssay (NCI).

About 79,000 compounds went through this panel and 15% of them were active in at least one assay; those are over-represented in the sample as a whole. A number with no mark means an inactive call. Calls of active or inactive are those of the source. No stated cut-off is given here; in the data, active means growth inhibition above about 70%; inactive means the rest.

This assay is described as follows: NCI Yeast Anticancer Drug Screen. Data for the CLN2oe strain (AID 163).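 Further: 0% = growth of vehicle-only control cultures.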 The conditions noted are these: S. cerevisiae CLN2oe strain, stronger effect = higher value. The protocol:
Growth inhibition of yeast strains with defined genetic alterations is measured as a screen for potential anti-cancer activity. Selected strains with alterations in DNA damage repair or cell cycle control were exposed to compounds and growth inhibition was measured relative to vehicle treated controls. The strain used in this assay is CLN2oe

In the case of `CCN(CC)CCNc1ccc2ncn3c4ccc(O)cc4c(=O)c1c23`, the growth inhibition reads like this: (at 1.2 µM) -4%; (at 3.7 µM) 1%; (at 11.0 µM) 0%; (at 33.0 µM) 2%; (at 100.0 µM) -1%.

For `CCOC(=O)Nc1ccc(C)c(NC(=O)OCC)c1`, the growth inhibition is 9% (at 1.2 µM); 13% (at 3.7 µM); 23% (at 11.0 µM); 23% (at 33.0 µM); 23% (at 100.0 µM).

In the case of `CCCNC(=O)OCc1c(COC(=O)NCCC)c(-c2ccc(Cl)c(Cl)c2)n2c1CCC2`, the growth inhibition runs as follows: (at 1.2 µM) 0%; (at 3.7 µM) -16%; (at 11.0 µM) -15%; (at 33.0 µM) 4%; (at 100.0 µM) 20%.

In the case of `CC(C(=O)N1C(=O)N(C(=O)C(C)C(O)c2ccccc2)C2CCCCC21)C(O)c1ccccc1` (stereo not given), the growth inhibition (at 1.2 µM) is 1%; the growth inhibition (at 3.7 µM) is -2%; the growth inhibition (at 11.0 µM) is 4%; the growth inhibition (at 33.0 µM) is 11%; the growth inhibition (at 100.0 µM) is 15%.

For `CC(=O)/C(=C\c1ccc(Cl)c(Cl)c1)C(=O)C(C)CN(C)C` (stereo not given), the growth inhibition is, setting by setting: (at 1.2 µM) 8%; (at 3.7 µM) -2%; (at 11.0 µM) 17%; (at 33.0 µM) 44%; (at 100.0 µM) 81% (active).

For `COc1c2c(c3c(c1CCC(=O)O)OC(C)(C)C=C3)OC(C)(C)C=C2`, the growth inhibition is -1% (at 1.2 µM); -1% (at 3.7 µM); 27% (at 11.0 µM); 80% (active) (at 33.0 µM); 99% (active) (at 100.0 µM).

Consider `CC(=O)/C=C/c1cc([N+](=O)[O-])ccc1O`, for which the growth inhibition by setting is: (at 1.2 µM) -5%; (at 3.7 µM) 3%; (at 11.0 µM) 23%; (at 33.0 µM) 86% (active); (at 100.0 µM) 98% (active).

As to `CC1CN(/N=C\c2ccc([N+](=O)[O-])o2)C(=O)O1` (stereo not given), the growth inhibition (at 1.2 µM) was -7%; the growth inhibition (at 3.7 µM) is -6%; the growth inhibition (at 11.0 µM) is -3%; the growth inhibition (at 33.0 µM) was -7%; the growth inhibition (at 100.0 µM) is -6%.
